Results on eleven substances are retold here after ChEMBL document CHEMBL1201862, “PubChem BioAssay data set” (2004).

Hit rate of the full screen: of about 56,000 sequences, about 4,300 (7.7%) were called active. No stated cut-off is given here; in the data, active = GI50 up to about 1.1 µM and inactive = higher. These entries were drawn from the full list. Entries with a potency or affinity are not part of this list.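 Results reflect a 48-hour exposure of cells in 96-well plates to compound at five concentrations. Abbreviation: GI50, concentration required for 50% inhibition of growth.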

This experiment concerns OVCAR-3. As to the kind of experiment: NCI tumour cell line growth inhibition, 48 h.
The substance “[Bis(aminomethyl)dimethylsilane]dichloroplatinum (II), CHEMBL2146201” gave a GI50 of 30.5 µM.

Take “[Bis(aminomethyl)pentamethylenesilane]dichloropaltinum(II), CHEMBL2146202”: the GI50 is 6.5 µM. For “[Bis(aminomethyl)dimethylsilane]tetrachloroplatinum(IV), CHEMBL2146190” the value was 7.29 µM; for “cis-Bis[[(trimethylsilyl)methyl]amino]tetrachloroplatinum(IV), CHEMBL2146191”, 2.99 µM; for “[Bis(aminomethyl)pentamethylenesilane]tetrachloropaltinum(IV), CHEMBL2146204”, 4.56 µM.

“[Bis(aminomethyl)tetramethylenesilane]dichloropaltinum(II), CHEMBL2146205” displayed a GI50 of 32.5 µM. The same measure for “[Bis(aminomethyl)tetramethylenesilane]tetrachloropaltinum(IV), CHEMBL2146189”: 13.1 µM; for CISPLATIN, CHEMBL11359: 2.67 µM; for “[Bis(aminomethyl)diethylsilane]tetrachloroplatinum(IV), CHEMBL2146203”: 6.11 µM. For “[Bis(aminomethyl)ethylmethylsilane]tetrachloroplatinum(IV), CHEMBL2146192”, the GI50 was found to be 4.43 µM. For “mu-(1,7-nanodiamine-N,N')bis-(cis-aminedichloroplatimum (II)), CHEMBL2146215” the value was 29 µM.
